# Reference: ChEMBL document CHEMBL4513216, “Probing the Open Global Health Chemical Diversity Library for Multistage-Active Starting Points for Next-Generation Antimalarials” (ACS Infect Dis, 2020)
# In all, about 69,000 compounds went through this assay and about 8,600 (12%) showed an effect of 50% or more. What follows is part of a selection rich in strong results, with near analogues and random picks from the rest.
# Tested on: Plasmodium berghei
# Experiment: Screen against P. berghei liver stage (PbLuc), transformed with Luciferase, at 10uM
# Assay type: functional, HepG2
# Details: tested at 10 uM
row,Structure (SMILES),INHIBITION [%]
1,Nc1nccc(C2CCN(CCO)C2)n1 (stereo unspecified),15.5
2,Cc1ncc(-c2ccnc(N3CCCCCC3)n2)c(-c2cccnc2)n1,12.7
3,CC(=O)N1CCN(C(=O)Cc2cnc(-c3c(Cl)cccc3Cl)s2)CC1,13.8
4,CN(C)c1cc(C2CCCN2C(=O)c2noc3c2CCCC3)ccn1 (stereo unspecified),-13.2
5,COCC(C)NCc1ccc2[nH]c(C)c(C)c2c1 (stereo unspecified),2.9
6,CC(=O)CCC(=O)N1CCC2(CC1)N=C(CCC(C)C)NC2=O,-40.7
7,Cc1ccc(C(C)NCc2c(C(C)C)nn(C)c2N2CCOCC2)o1 (stereo unspecified),7.27
8,Cc1noc(CNc2ccc(OC(F)F)cc2OC(F)F)n1,-29.9
9,CN1CCCC(CCC(=O)N2CCc3sc(C(=O)N(C)C)cc3C2)C1 (stereo unspecified),73.6
10,O=C(Cc1ccsc1)N1CCCC(c2n[nH]c3ncccc23)C1 (stereo unspecified),67.7
11,c1cc(CN2CC[C@H]3C[C@H](c4nc(C5CC5)cs4)O[C@@H]3C2)ccn1,67.5
12,Cc1nc(C)c(C(=O)N2CCc3c(C)cccc32)o1,5.91
13,CN(C)c1ncccc1CN1CCOC(C(=O)Nc2ccccc2)C1 (stereo unspecified),37.6
14,COc1cc(CNC2CCCN(c3ncccn3)C2)cc2c1OCO2 (stereo unspecified),-34.8
15,Cc1nnc(CNC(=O)CC2CCc3ccccc32)o1 (stereo unspecified),13
16,Cc1ccc(O)c(C(=O)N2CCOCC2c2c(C)n[nH]c2C)c1 (stereo unspecified),1.563
17,Cc1nn(-c2ccccc2)cc1C(=O)N1CCCC1c1cnn(C)c1 (stereo unspecified),43.3
18,CCN(CC1CCCN(CCc2cccc(OC)c2)C1)C(=O)CN(C)C (stereo unspecified),16
19,O=S(=O)(c1ccc(F)cc1)N1CCN(CCCn2ccnc2)CC1,-49.3
20,O=c1[nH]c(-c2ccccn2)nc2c1CCN(Cc1cccc(O)c1)C2,11.1
21,O=C1CC(NCc2ccncc2)CN1Cc1cccc(F)c1 (stereo unspecified),63.5
22,CCc1c(C)nn2c(O)cc(C3CCN(C(=O)c4ccn(C)n4)C3)nc12 (stereo unspecified),3.623
23,Cc1ccc(C)c(C(=O)CN2C(=O)c3ccccc3CS2(=O)=O)c1,56.8
24,N#CC1COCCN1C(=O)c1ccc2[nH]cnc2c1 (stereo unspecified),-13.9

row,Structure (SMILES),INHIBITION [%]
1,CN1CCC(N(Cc2ccco2)S(=O)(=O)c2ccc(Br)cc2Cl)CC1,61.2
2,COc1cccc(C2=CCN(CCN3CCCC3=O)CC2)c1,51.7
3,Cc1cccn2c(=O)cc(CN3CCCC3Cn3cncn3)nc12 (stereo unspecified),-30.7
4,COc1ncccc1CN1C[C@@H]2CN(c3ncccn3)C[C@@H]2C1,47.4
5,O=C(NCc1ccoc1)Nc1cc(C(F)(F)F)c[nH]c1=O,-45.5
6,Cc1ccsc1C(=O)NCc1ccnc(N2CCN(C)CC2)c1,4.45
7,CN(CC(=O)NCCCOc1ccc(F)cc1)c1ccc(C#N)cn1,3.84
8,CCCc1n[nH]c(C2CN(C(=O)c3ccc[nH]3)CCO2)n1 (stereo unspecified),27.8
9,O=C(c1c(F)cccc1F)N1CCOCC1,30.45
10,CCNC(=O)[C@@H]1C[C@H](N)CN1C(=O)CCc1ccc(C)c(C)c1,30.9
11,CC1CN(C(=O)c2ccnc(-n3cncn3)c2)c2ccccc2S1 (stereo unspecified),-40.7
12,CN1[C@@H]2CC[C@H]1CN(C(=O)c1sccc1S(N)(=O)=O)CC2,8.74
13,Cc1cnn(CC2CN(Cc3nc(C)c(C)o3)CCO2)c1 (stereo unspecified),11.4
14,Cc1ccc(NC(=O)N(CCO)Cc2ccsc2)cc1,-71.5
15,Cn1ccnc1CN1CCC2(CC1)COC2,61.3
16,COCC1c2c(cnn2C)CCN1C(=O)c1cscn1 (stereo unspecified),56.6
17,Cc1cnn(C2CN(CC(=O)NCCc3ccccc3)C2)c1,27.4
18,C[C@H]1CN(c2ccccn2)C[C@@]12CCN(Cc1cccnc1)C2=O,48.4
19,CCNC(=O)[C@@H]1C[C@@H](N)CN1Cc1ccc2cccc(Cl)c2n1,11.9
20,O=C(NCC1CC1)C1CSCN1S(=O)(=O)c1ccccc1 (stereo unspecified),-35.9
21,Cc1nc(C)n(CC2CCCN(c3ncnc4c3CCC4)C2)n1 (stereo unspecified),80.8
22,CCN1CCN(Cc2nc(CCc3ccccc3)n[nH]2)CC1,56.5
23,Cc1cc(Br)c(O)c(-c2nc(N3CCOCC3)sc2C)c1,33.7
24,CCC(=O)c1cccc(S(=O)(=O)NC(C)C#N)c1 (stereo unspecified),54.4

row,Structure (SMILES),INHIBITION [%]
1,O=C1CC(c2ccc3c(c2)OCO3)c2cn[nH]c2N1 (stereo unspecified),6
2,CCc1cnc2c(c1Nc1ccccc1OC)c(=O)n(C)c(=O)n2C,15.4
3,Cc1cc2ccccc2n1CC(=O)NCC(=O)N1CCOCC1,8.41
4,CCc1nnc2n1CCN(C(=O)c1nc(-c3ccco3)sc1C)C2,21.5
5,O=C(O)C1CCCN1c1nc(C2CC2)cc(C(F)(F)F)n1 (stereo unspecified),14.3
6,CC1(C)CNC(=O)CN(C(=O)Cc2ccccc2)C1,-1.99
7,CN(Cc1ccco1)[C@@H]1CN(Cc2cnn(C)c2)[C@@H]2CCCO[C@H]12,38.1
8,CCS(=O)(=O)NC(CCSC)C(=O)Nc1ccccc1C (stereo unspecified),20
9,CSCCC(C)(O)CNS(=O)(=O)Cc1ccc(F)cc1 (stereo unspecified),44.9
10,CCC(=O)N1CCC2(C=C(C(=O)N(C)C)c3ccccc32)CC1,53
11,COC(=O)Cn1c(=O)[nH]c2cn(-c3ccccc3)c(=O)n21,-4.56
12,CC(=O)NC1CCCN(C(=O)NCc2cc[nH]n2)C1 (stereo unspecified),31.9
13,O=C(NCCNc1ccc(C(F)(F)F)cn1)c1ccc(Br)cc1,-18
14,CC1CN(Cc2cc(C#N)ccc2F)CCN1Cc1nccn1C (stereo unspecified),22.95
15,COC1CN(C(=O)NC2CCCC2)CCC(=O)N(C)c2ccccc21 (stereo unspecified),56.3
16,COCCCNC(=O)NCc1ccc(C)cc1,48.8
17,Cc1ccc(CNc2ccc(N3CCC(CO)CC3)cn2)o1,14.1
18,Cc1n[nH]cc1CNC(=O)[C@H]1CCCCN1C(=O)OC(C)(C)C,34.1
19,Cc1cccc(CN2C[C@@H]3COC[C@]3(CNC(=O)c3ccno3)C2)n1,-30
20,O=C(C1SCCc2sccc21)N1CCC(O)CC1 (stereo unspecified),20.1
21,COc1ccc(CN2CCN(C(C)c3nc(C4CC4)no3)CC2)cc1 (stereo unspecified),40.3
22,O=C(Cc1ccccn1)NCC1OCCc2cn(CC3CC3)nc21 (stereo unspecified),3.25
23,O=C(Cc1ccccc1)N1Cc2nccn2CC(CN2CCCC2)C1 (stereo unspecified),11.3
